Reference: PubChem BioAssay AID463173 (ICCB-Longwood Screening Facility, Harvard Medical School, 2010)
Out of some 52,000 compounds screened, about 4,300 (8.3%) were called active. Many of the other results were omitted from the sample, so actives are more common in it than they were. Unmarked numbers belong to inactive results. Cut-off read from the data, not from the text of the source: active = survival mostly below about 52% (no sharp cut-off); inactive = mostly above about 56%.

Each compound was assayed on DeltatarO mutant (assay: S. aureus survival, RN4220 and DeltatarO strains – OD600, teichoic acid synthesis inhibitors, primary screen (AID 463173)). Conditions: S. aureus RN4220 wild type/DeltatarO growth, OD600, 18 h, stronger effect = lower value, screened at 18.75 µg/mL (by protocol).
For `COc1ccc(NC(=O)c2sc3nc(-c4ccc(OC)cc4)cc(C(F)(F)F)c3c2N)cc1`, the survival was 56%.
For `O=C1[C@@H]2CSC(c3ccc(C(F)(F)F)cc3)N2C(=O)N1c1ccccc1` (stereo partly specified), the survival was 81%.
Compound `c1ccc(N2CCN(c3ncnc4c3nc3n4CCCCC3)CC2)cc1` has a survival of 89%.
For `CCS(=O)(=O)N1CCCC(c2nc3c(nnn3Cc3ccc(C)cc3)c(=O)[nH]2)C1` (stereo unspecified), the survival was 88%.
For `COc1ccccc1NC(=O)Cn1nc2c3cc(F)ccc3n(Cc3cccc(C)c3)cc-2c1=O`, the survival was -2% (active).
Work on `CC(=O)c1cccc(NC(=O)C(C)n2c(=O)cc(-c3ccccc3)c3c(C)nn(C)c32)c1` (stereo unspecified) yielded a survival of 102%.
Compound `Cc1c(NC(=O)Nc2ccc(Cl)c(C(F)(F)F)c2)c(=O)n(-c2ccccc2)n1C` has a survival of 124%.
`CCn1c(=O)c2cc(C(=O)NCCc3cc(OC)ccc3OC)sc2c2ccccc21` was tested, and the survival was 34% (active).
Work on `Cc1cc(C)c2c(CC(=O)Nc3ccc(S(=O)(=O)Nc4ncccn4)cc3)coc2c1` yielded a survival of 83%.
`CCOc1ccc(C2=NC(c3cccs3)=Nc3ccc(C(C)C)cc3N2)cc1` showed a survival of 58%.
`COc1ccc(N2CCN(c3oc(-c4ccc(COc5cccc(C)c5)o4)nc3C#N)CC2)cc1` was tested, and the survival was 102%.
With `Cc1c(C(=O)N(Cc2ccc(N(C)C)cc2)C2CCS(=O)(=O)C2)oc2ccccc12` (stereo unspecified) the survival was 42% (active).
Compound `Cc1ccc(NC(=O)CSc2nc3ccccc3nc2Cc2ccccc2)c(Cl)c1` has a survival of 99%.
Work on `CN(C)CCNc1ccc(Cl)nn1` yielded a survival of 96%.
`CCOC(=O)C1CCN(C(=O)c2ccc3c(c2)N=C(CC)c2cc(C)ccc2S3)CC1` was tested, and the survival was 36% (active).
`CC(=O)Nc1ccc(S(=O)(=O)Nc2cc(-c3cn4ccccc4n3)ccc2C)cc1` gave a survival of 67%.
In the case of `c1ccc(C(c2cccs2)c2c[nH]c3ccccc23)cc1` (stereo unspecified), the survival was -1% (active).
Compound `O=C(NC1CCCCC1)c1cccs1` has a survival of 107%.
With `CCOc1ccc(C(=O)Nc2ccc3oc(-c4cccc5ccccc45)nc3c2)cc1` the survival was 60% (active).
`COC(=O)c1ccc(NC(=O)Cn2c(=O)oc3ccccc32)cc1` was tested, and the survival was 69%.
`CC(C)(C)NC(=O)c1oc2ccccc2c1NC(=O)c1ccc(F)cc1` was tested, and the survival was 71%.
With `CCCN1C(C(=O)c2ccccc2)=C(OC(=O)c2ccc(F)cc2)c2ccccc2S1(=O)=O` the survival was 31% (active).
`Cc1nc(-c2ccc(F)cc2)sc1CCNC(=O)c1ccco1` gave a survival of 116%.
Work on `Cc1ccc(-n2ncc(C(=O)NCc3ccccn3)c2C2CCN(C(=O)OC(C)(C)C)CC2)cc1C` yielded a survival of 102%.
`O=C(CSc1cn(CCNC(=O)c2c(F)cccc2F)c2ccccc12)Nc1ccc(F)cc1` showed a survival of 128%.
For `CCc1nnc(SCc2c(F)cccc2Cl)c2cc3sccc3n12`, the survival was 94%.
Compound `COc1ccc(C(=O)Nc2ccc3oc(-c4ccc5ccccc5c4)nc3c2)cc1Br` has a survival of 63%.
`COc1ccc(Cl)cc1NC(=O)CN1Cc2ccccc2C1=O` gave a survival of 100%.
`CCOC(=O)N1CC=C2C(C#N)=C(N)C(C#N)(C#N)C(c3ccc(CC)cc3)C2C1` (stereo unspecified) showed a survival of 88%.
Compound `Cc1c(-c2nc(-c3ccccc3)no2)nnn1-c1cccc(C(F)(F)F)c1` has a survival of 80%.
`Cn1nc(C(=O)N2CCN(c3ccc(F)cc3)CC2)c2c1-c1ccccc1SC2` was tested, and the survival was 77%.
`COc1ccc(CNC(=O)c2c3c(nc4ccccc24)C(=O)N(C2CCCCC2)C3)cc1` showed a survival of 83%.
In the case of `CCOc1cc(C2C(C(=O)OC)=C(C)NC3=C2C(=O)c2ccccc23)cc(Cl)c1O` (stereo unspecified), the survival was 29% (active).
For `O=C(CSc1cn(CC(=O)N2CCCCC2)c2ccccc12)NCc1ccccc1Cl`, the survival was 74%.
`COc1ccc(N(CC(=O)NCc2ccc(F)cc2)S(=O)(=O)c2c(C)n[nH]c2C)cc1` was tested, and the survival was 79%.
With `O=C(Nc1nnc(S(=O)(=O)N2CCc3ccccc32)s1)c1ccccc1Cl` the survival was 20% (active).
In the case of `Cc1oc2ncn(CC(C)C)c(=O)c2c1C(=O)Nc1cccc(C(F)(F)F)c1`, the survival was -1% (active).
In the case of `CCOc1ccccc1NC(=O)CN1c2ccccc2S(=O)(=O)c2ccccc21`, the survival was 37% (active).
In the case of `CC(=O)c1ccc(NC(=O)Cn2ncc3c(C)n(Cc4ccc(F)cc4)c(C)c3c2=O)cc1`, the survival was 60% (active).
With `Cc1ccc(NC(=O)/C(C#N)=C/c2cc(C)n(-c3ccc(F)cc3)c2C)cc1C` the survival was 65%.
In the case of `O=C(NCCCN1CCN(c2ccccc2)CC1)c1cc2c(s1)-c1ccccc1OC2`, the survival was 53%.
`Cc1ccccc1S(=O)(=O)Cc1ccc(C(=O)N2CCN(c3cccc(Cl)c3)CC2)o1` was tested, and the survival was 54% (active).
`COC(=O)c1c(NC(=O)CCCOc2ccccc2)sc2c1CCC(C)C2` (stereo unspecified) was tested, and the survival was 2% (active).
With `CCCn1ccc2c(OCC(=O)Nc3ccccc3C(=O)OCC)cccc2c1=O` the survival was 94%.
Compound `CCC(C)NC(=O)CCCc1nnc2n(CC(C)C)c(=O)c3sccc3n12` (stereo unspecified) has a survival of 94%.
In the case of `COc1ccc(C(=O)NCCSc2c[nH]c3ccccc23)cc1OC`, the survival was 76%.
With `CCOC(=O)c1cc(NC(=O)c2ccc(F)cc2)c(=O)n2c1oc1ccccc12` the survival was 54%.
For `O=C1C2C3c4ccccc4C(c4ccccc43)C2C(=O)N1Cc1ccccn1` (stereo unspecified), the survival was 83%.
For `CCOC(=O)N1CCN(Cc2nc3cc(NC(=O)CC)ccc3n2C(C)C)CC1`, the survival was 100%.
Work on `COc1ccc(NS(=O)(=O)c2cnc(N)nc2)cc1Cl` yielded a survival of 67%.
Compound `Cc1ccc2nc(C)cc(C(=O)O)c2c1` has a survival of 99%.
For `COc1ccccc1N1CCN(c2ncnc3c2cnn3-c2cc(Cl)ccc2C)CC1`, the survival was 124%.
Work on `O=C(/C=C\c1ccc2c(c1)OCO2)NC1CC(=O)N(c2ccccc2)C1` (stereo unspecified) yielded a survival of 134%.
Compound `CC(C)(C)c1ccc(C(=O)Nc2ccc(-c3nc4ccccc4o3)c(O)c2)cc1` has a survival of 69%.
In the case of `COCCNC(=O)C(=O)Nc1c2c(nn1-c1ccccc1)CS(=O)(=O)C2`, the survival was 92%.
`COc1ccccc1OCC(=O)N(Cc1ccco1)Cc1ccccc1F` gave a survival of 64%.
In the case of `COCCNC(=O)CSc1nc2ccccc2nc1Cc1ccc(C)cc1`, the survival was 78%.
For `COc1ccccc1CNS(=O)(=O)c1ccc2c(c1)CC(C)N2C(C)=O` (stereo unspecified), the survival was 71%.
`COC(=O)CSc1nc2sc3c(c2c(=O)n1-c1ccccc1C)CC(C)(C)OC3` showed a survival of 73%.
Work on `COCCNc1cc(N2CCN(C3CCCCC3)CC2)c2noc3c2c1C(=O)c1ccccc1-3` yielded a survival of 57%.
`COc1ccc(S(=O)(=O)N2CCC(C(=O)NC(C)c3ccccc3)CC2)cc1` (stereo unspecified) was tested, and the survival was 79%.
For `O=C(CSc1c2c(nc3ccc(Cl)cc13)CCCC2)N1CCCCC1`, the survival was 22% (active).
Work on `O=C1CN(C(=O)Nc2ccccc2Cl)C(c2ccccc2)c2c(sc3c2CCCC3)N1` (stereo unspecified) yielded a survival of 73%.
For `COC(=O)c1ccccc1NC(=O)c1oc2ccc3c(c2c1C)C(=O)CC(C)(C)O3`, the survival was 80%.
`CCOc1ccc(CNC(=O)C2CCN(C(=O)N3CC(CC)Oc4ccc(C)cc43)CC2)cc1OC` (stereo unspecified) was tested, and the survival was 77%.
With `Cc1ccc(N(C)C(=O)C2CCN(S(=O)(=O)c3cn(C)cn3)CC2)cc1` the survival was 37% (active).
With `CCOC(=O)c1c(NC(=O)c2cc(C)on2)sc(C)c1C` the survival was 47% (active).
`Cc1cc(C)c2c(-n3cccc3)c(C(=O)NCc3cccc(F)c3)sc2n1` gave a survival of 66%.
For `CCOC(=O)c1noc2ncnc(N3CCN(c4ccccc4OC)CC3)c12`, the survival was 77%.
`CCC(O)c1nc2ccccc2n1Cc1cc(C)ccc1C` (stereo unspecified) showed a survival of 86%.
`Cc1ccc(-c2n[nH]c3c2C(c2cccs2)N(c2ccc(Cl)cc2)C3=O)cc1` (stereo unspecified) was tested, and the survival was 62%.
`Cc1ccc(NC(=O)CN2C(=O)CCSc3ccc(S(=O)(=O)N4CCCC4)cc32)cc1` was tested, and the survival was 86%.
In the case of `N#Cc1c[nH]n2c(NC3CCCCC3)c(-c3ccccc3F)nc12`, the survival was 56%.
Work on `Cc1csc(=Nc2ccccc2)n1-c1ccccc1` yielded a survival of 81%.
`Cc1cccc(NC(=O)c2c(NC(=O)c3cccs3)sc3c2CCC(C)C3)c1` (stereo unspecified) was tested, and the survival was 60%.
Compound `O=C(O)COCC(=O)Nc1ccc2c(c1)CCC2` has a survival of 103%.
Compound `CCn1ccc2cc(S(=O)(=O)N3CCCN(C(=O)Nc4cccc(Cl)c4)CC3)ccc21` has a survival of 83%.
`CCn1cc(C(=O)N2CCN(c3ccc(C)cc3)C(C)C2)c(=O)c2cc(S(=O)(=O)N3CCCC3)ccc21` (stereo unspecified) showed a survival of 87%.
In the case of `Cc1ccc(CCNC(=O)c2cc3cc4cc(C)ccc4nc3s2)cc1`, the survival was 46% (active).
`COc1cc(NC(=O)CN2C(=O)C(c3ccc(C)cc3)=NC23CCCCCC3)cc(OC)c1` gave a survival of 83%.
`CC(=O)N1CCc2cc(S(=O)(=O)NC(CC(C)C)C(=O)NCCc3ccccc3)ccc21` (stereo unspecified) showed a survival of 78%.
`N=Nc1c(O)n(CC(=O)Nc2ccccc2)c2ccccc12` showed a survival of 87%.
With `CC(C)Oc1ccc(CNC(=O)CCCn2c(=O)c3cccn3c3ccccc32)cc1` the survival was 45% (active).
Compound `O=C(CN(C(=O)Cn1nnc(-c2ccc(F)cc2)n1)c1ccccc1C(F)(F)F)NCc1ccco1` has a survival of 98%.
For `Cc1ccc(CN2C(=O)SC(Nc3ccc(Cl)cc3)C2=O)cc1` (stereo unspecified), the survival was 30% (active).
`COc1ccc(C(=O)CC2(O)C(=O)N(CCc3ccccc3)c3ccc(Br)cc32)cc1OC` (stereo unspecified) gave a survival of 53%.
